This is an account of results in PubChem BioAssay.

Values without a mark were called inactive. The source made the active and inactive calls.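 Rule for the calls: active = thallium flux through the channel raised or lowered by more than 3 SD from vehicle-only wells, actives on both sides; inactive = the rest.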

For the assay, the system named is F380Y/beta1. Put plainly: modulators of BK channel variants, profiling panel, selectivity assay, cell-based, U2OS BacMam, thallium flux, beta subunits (AID 1259406).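 Note: initial slope of Thallos dye fluorescence rise after thallium is added; log ratio against the mean of 0.3% DMSO vehicle wells on the same plate.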 The following applies: at 30 µM.
`CC12CC3CC(C)(C1)CC(N)(C3)C2`: the log fold change Tl+ flux was 0.0185. The result for `CC(=O)OCC(CCn1cnc2cnc(N)nc21)COC(C)=O` reads 0.035.

In the case of `S=c1nc[nH]c2nc[nH]c12`, the log fold change Tl+ flux is -0.00111. As to `Oc1c(Cl)cc(Cl)c2cccnc12`, the log fold change Tl+ flux was 0.135 (active). Consider `CC1=NS(=O)(=O)c2cc(Cl)ccc2N1`, for which the log fold change Tl+ flux was -0.0354. As for `OC(Cn1cncn1)(Cn1cncn1)c1ccc(F)cc1F`, the figure is -0.0268; as for `NCCc1ccc(O)c(O)c1`, 0.0356. `CN=C(NC#N)NCCSCc1nc[nH]c1C`: the log fold change Tl+ flux was 0.0381.

In the case of `COc1c(N2CCNC(C)C2)c(F)cc2c(=O)c(C(=O)O)cn(C3CC3)c12` (centres undefined), the log fold change Tl+ flux was -0.0535. As for `CC1COc2c(N3CCN(C)CC3)c(F)cc3c(=O)c(C(=O)O)cn1c23` (centres undefined), the figure is -0.00501; as for `O=C(C1CCCCC1)N1CC(=O)N2CCc3ccccc3C2C1` (centres undefined), 0.027. For the molecule `CCc1cc(C(N)=S)ccn1`, the log fold change Tl+ flux was 0.0016. On to `CC1=C(/C=C/C(C)=C/C=C/C(C)=C/C(=O)O)C(C)(C)CCC1`, for which the log fold change Tl+ flux was 0.0141.

Take `CCCCNc1cc(C(=O)O)cc(S(N)(=O)=O)c1Oc1ccccc1`: the log fold change Tl+ flux is -0.0436. As to `O=c1[nH]cnc2[nH]ncc12`, the log fold change Tl+ flux was 0.000941. Take `O=C1c2c(O)ccc(O)c2C(=O)c2c(NCCNCCO)ccc(NCCNCCO)c21`: the log fold change Tl+ flux was -0.0573.

As for `O=C(O)c1cc(=O)c2c(OCC(O)COc3cccc4oc(C(=O)O)cc(=O)c34)cccc2o1`, the log fold change Tl+ flux is -0.0414. With `CC(C)C(=O)Nc1ccc([N+](=O)[O-])c(C(F)(F)F)c1`, the log fold change Tl+ flux was 0.104.

As for `CC(COc1ccccc1)N(CCCl)Cc1ccccc1` (centres undefined), the log fold change Tl+ flux was -0.00151. As for `CCCc1nc2c(C)cc(-c3nc4ccccc4n3C)cc2n1Cc1ccc(-c2ccccc2C(=O)O)cc1`, the log fold change Tl+ flux was 0.00163. With `CC(=O)CC(c1ccccc1)c1c(O)c2ccccc2oc1=O` (centres undefined), the log fold change Tl+ flux was -0.0341. As for `NS(=O)(=O)c1cc2c(cc1Cl)NCNS2(=O)=O`, the figure is -0.00418; as for `CS(=O)(=O)OCCCCOS(C)(=O)=O`, 0.0504. As for `CCOC(=O)C1=C(C)NC(C)=C(C(=O)OC)C1c1cccc([N+](=O)[O-])c1` (centres undefined), the figure is -0.0255. On to `COc1ccccc1OCCNCC(O)COc1cccc2[nH]c3ccccc3c12` (centres undefined), for which the log fold change Tl+ flux was 0.26 (active). As to `O=C(O)CCCc1ccccc1`, the log fold change Tl+ flux is 0.0211. Take `NNCCc1ccccc1`: the log fold change Tl+ flux is -0.0168. Regarding `CC1Cc2ccccc2N1NC(=O)c1ccc(Cl)c(S(N)(=O)=O)c1` (centres undefined), the log fold change Tl+ flux was 0.039. As for `CC(C)Cc1ccc(C(C)C(=O)O)cc1` (centres undefined), the log fold change Tl+ flux was -0.0217. With `N[C@@H]1CONC1=O`, the log fold change Tl+ flux was 0.0612.

Take `CCN(Cc1ccncc1)C(=O)C(CO)c1ccccc1` (centres undefined): the log fold change Tl+ flux was -0.00694. On to `CCCc1cc(=O)[nH]c(=S)[nH]1`, for which the log fold change Tl+ flux was -0.132 (active). Take `O=C(O)c1cccnc1`: the log fold change Tl+ flux was 0.00202. As for `CC(C[N+](C)(C)C)OC(N)=O` (centres undefined), the figure is 0.0306. Regarding `COc1ccc(Cl)cc1C(=O)NCCc1ccc(S(=O)(=O)NC(=O)NC2CCCCC2)cc1`, the log fold change Tl+ flux is 0.119 (active). In the case of `N[C@@H](Cc1cc(I)c(Oc2cc(I)c(O)c(I)c2)c(I)c1)C(=O)O`, the log fold change Tl+ flux was 0.13 (active). The result for `CC1(C)O[C@@H]2[C@@H](CO[C@@]3(COS(N)(=O)=O)OC(C)(C)O[C@@H]23)O1` reads 0.0196; that for `COCCOC(=O)C1=C(C)NC(C)=C(C(=O)OC(C)C)C1c1cccc([N+](=O)[O-])c1` (centres undefined), 0.0464; that for `NNC(=O)c1ccncc1`, 0.0138.
